# Reference: PubChem BioAssay (EPA / NIEHS)
# Values joined by “and” are separate entries in the source; they are usually repeats but may differ in a detail not shown here. Equal values may be shown once. Some structures have more than one record in an assay (separate samples or runs), and their calls can disagree. Active and inactive are the calls of the source. Rule for the calls: active = hit-call score of the fitted dose curve at least 0.9, where 1 is the maximum; inactive = score below 0.9.
# Read-out: Matrix Metallopeptidase 1 (MMP1), MMP1 (gene 4312)
# Experiment: BSK_BE3C_MMP1: BioMAP Diversity Plus: BE3C Assay for Matrix Metallopeptidase 1 (MMP1) Biomarker Activity (AID 2283024)
# Details: primary human bronchial epithelial cells; actives raise or lower the signal
# Method: BSK_BE3C is a cell-based, multiplexed-readout assay that uses bronchial epithelial cell, a human lung primary cell, with measurements taken at 24 hours after chemical dosing in a 96-well plate.BSK_BE3C_MMP1 is an assay component measured in the BSK_BE3C assay. It measures MMP-1 antibody related to regulation of gene expression using ELISA technology.Data from the assay component BSK_BE3C_MMP1 was analyzed into 1 assay endpoint. This assay endpoint, BSK_BE3C_MMP1, was analyzed with bidirectional fitting relative to DMSO as the negative control and baseline of activity. Using a type of binding reporter, gain or loss-of-signal activity can be used to understand changes in the signaling as they relate to the gene MMP1. Furthermore, this assay endpoint can be referred to as a primary readout, because this assay has produced multiple assay endpoints where this one serves a signaling function. To generalize the intended target to other relatable targets, this assay endpoint is annotated to the protease intended target family, where the subfamily is matrix metalloproteinase.
# The levels of cell surface (or secreted, indicated by the prefix "s") biomarker endpoints were measured by ELISA. Overt cytotoxicity to cells in confluent adherent cultures (all systems other than the BT system) was assessed by measuring total protein levels using sulforhodamine B (SRB) staining in parallel cultures at the time of biomarker measurements, indicated as SRB endpoints. For proliferation assays for adherent cell types, individual cell types are cultured at sub-confluence and relative cell numbers quantified by SRB staining at time points optimized for each system (48 h: 3C and CASM3C systems; 72 h: BT and HDF3CGF systems; 96 h: SAg system). SRB was performed by staining cells with 0.1% SRB after fixation with 10% TCA and reading wells at 560 nm.Viability and proliferation of PBMC (T cells) was quantified by Alamar Blue reduction for the SAg and BT systems. For PBMC viability (referred to as PBMC Cytotoxicity within the assay endpoint names), cells were plated (75,000/well in a 96-well plate) and then chemical samples added for 1 h before addition of activators, SEB and TSST-1 (20 ng/mL final concentration each). Cells were incubated for 90 h. Then, Alamar Blue (20 uL/well) (Invitrogen, Cat DAL1100) was added for 6 h, and the plates were read with a fluorescence microplate reader at 546/580 nm (excitation/emission). For PBMC proliferation, cells were plated and activated as above but incubated for only 16 h prior to addition of Alamar Blue. Plates were read after 6 h.
SMILES,outcome,AC50
O=C(Cl)c1c(Cl)c(Cl)c(C(=O)Cl)c(Cl)c1Cl,inactive,–
COc1ccc(C(=O)c2ccccc2)c(O)c1,inactive,–
CC(C)CCCCCOC(=O)CS,inactive,–
CCN1CN(CC)CN(CC)C1,–,112 nM (active)
CC1(C)CC(O)CC(C)(C)N1[O],inactive,–
c1ccc2c(c1)[nH]c1ccccc12,inactive,126 nM (active)
CCOC(=O)C1=NN(c2ccc(Cl)cc2Cl)C(C)(C(=O)OCC)C1 (stereo not given),inactive,–
CC/C=C\C/C=C\C/C=C\CCCCCCCC(=O)OC,–,33600 nM (active)
CCCC(C)C(=O)OCC (stereo not given),inactive,–
c1ccc(Nc2cccc3ccccc23)cc1,–,8.87 µM (active) and 4.89 µM (active)
CC(C)[N+](C)(CCOC(=O)C1c2ccccc2Oc2ccccc21)C(C)C,inactive,–
O=C(Oc1ccccc1)c1ccccc1C(=O)Oc1ccccc1,inactive,–
CC(Cl)COP(=O)(OCC(C)Cl)OCC(C)Cl (stereo not given),inactive,–
CCOC(=O)C1=NOC(c2ccccc2)(c2ccccc2)C1,inactive,–
CC=C(C)C(C)=O,–,419 nM (active)
C=CC(=O)NC(C)(C)C,inactive,–
C=CC(=O)OCC(C)OCC(C)OCC(C)OC(=O)C=C (stereo not given),inactive,–
C[N+](C)(C)CCCNS(=O)(=O)C(F)(F)C(F)(F)C(F)(F)C(F)(F)C(F)(F)C(F)(F)C(F)(F)C(F)(F)F,inactive,19600 nM (active)
O=C1CCCCCCCCCCCN1,inactive,–

SMILES,outcome,AC50
Cc1ccc([N+](=O)[O-])cc1N,inactive,–
Oc1c(Cl)cc(Cl)c(Cl)c1Cl,–,4310 nM (active)
C=C(C)C(=O)OCCCCCCCCCCCC,inactive,–
Clc1cc(Cl)c(Cl)c(Cl)c1Cl,inactive,–
CCc1cccc(C)c1N(C(=O)CS(=O)(=O)O)C(C)COC (stereo not given),inactive,–
CCCCCC1=CCCC1=O,–,16 nM (active)
Nc1cccc(N)n1,inactive,–
CCCCC1C(=O)N(c2ccccc2)N(c2ccccc2)C1=O,inactive,–
CC/C=C\CCOC(=O)c1ccccc1O,inactive,–
COC(OC)(C(=O)c1ccccc1)c1ccccc1,inactive,–
CCCCCCCCC(CO)CCCCCC (stereo not given),inactive,–
CC(CCC(=O)O)(c1ccc(O)cc1)c1ccc(O)cc1,inactive,–
Nc1nc(N)nc(-c2ccccc2)n1,inactive,–
C1CNCCN1,inactive,–
CCOC(=O)/C=C\C(=O)OCC,inactive,–
CC=C(C)C=CC=C(C)C,inactive,–
C=CC(=O)OCCCCCCCC(C)C,inactive,–
C=CC(=O)NCOCCCC,inactive,–
CC1=CC=C(C(C)C)CC1,inactive,–
